# Test results taken from PubChem BioAssay (NCATS).
# Records with an inconclusive call do not appear.
# Assay: qHTS for identification of novel therapeutic agents for treatment of microphthalmiaassociated transcription factor (MiT) renal cell carcinoma (RCC) (AID 1963991)
# Conditions: TFE3-RCC viability, CellTiter-Glo, 48 h; measured here: UOK145 Z-AUC; stronger effect = lower value
# Summary of the method: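 Three TFE3-fusion RCC cell lines (UOK109, UOK124, UOK145), 500 cells/well, were exposed to the 1912-compound MIPE 4.0 library for 48 hours at 37 C. Viability was read by CellTiter-Glo luminescence, normalised to DMSO (100%) and empty wells (0%), with 11-concentration curve fits.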
row,SMILES,z-score
1,CC(C)(O)c1cc2nc(-c3cnc(N)nc3)nc(N3CCOCC3)c2s1,-2.51
2,CN[C@H]1CCc2cc(OC)c(OC)c(OC)c2-c2ccc(OC)c(=O)cc21,-0.848
3,O=C(C=Cc1c(C(=O)O)[nH]c2cc(Cl)cc(Cl)c12)Nc1ccccc1,0.334
4,CN1CC[C@@H](c2c(O)cc(O)c3c(=O)cc(-c4ccccc4Cl)oc23)[C@@H](O)C1,-2.13
5,Cc1[nH]c2ccccc2c1CCNCc1ccc(C=CC(=O)NO)cc1,-1.46
6,COc1cccc(Nc2c(C(N)=O)cnc3c(C)cc(S(=O)(=O)c4cccc(C(=O)N(C)C)c4)cc23)c1,0.957
7,CC(C)[C@H](C(=O)Nc1ccc(C(=O)NO)cc1)c1ccccc1,-1.54
8,CN(C)c1nc(Cc2ccc(NC(=O)c3ccc4ccccc4c3)cc2)nc(Cl)c1CC(=O)O,0.756
9,COC(=O)Nc1nc2ccc(C(=O)c3ccc(F)cc3)cc2[nH]1,-0.98
10,Nc1ccc(S(=O)(=O)Nc2ncccn2)cc1,-0.336
11,CC(O)C1C(=O)N2C(C(=O)O)=C(SC3CNC(C(=O)N(C)C)C3)C(C)C12 (stereo unspecified),0.637
12,COc1c(OCCCN2CCOCC2)ccc2c3n(c(=NC(=O)c4cnc(N)nc4)nc12)CCN3,-1.79
13,Cc1c(NC(=O)OC[C@@H]2COCCN2)cn2ncnc(Nc3ccc4c(cnn4Cc4cccc(F)c4)c3)c12,-2.05
14,COc1ccc(CC2c3cc(OC)c(OC)cc3CC[N+]2(C)CCC(=O)OCCCCCOC(=O)CC[N+]2(C)CCc3cc(OC)c(OC)cc3C2Cc2ccc(OC)c(OC)c2)cc1OC (stereo unspecified),1.15
15,CS(=O)(=O)c1ccc(-c2cnc(N)c(C(=O)Nc3ccccc3)n2)cc1,0.761
16,CCCn1c(=O)c2[nH]c(-c3cnn(Cc4cccc(C(F)(F)F)c4)c3)nc2n(CC)c1=O,0.744
